We go through 19 compounds from PubChem BioAssay AID1224904 (Broad Institute, 2016).

The assay in a line: inhibitors of DUX4-driven ZSCAN4 reporter expression, primary screen, 293T cells, Gaussia and Italica luciferase (AID 1224904).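 On activity change, negative = inhibition: 0% = median of neutral control wells and -100% = median of positive control wells.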 Conditions: 293T-iDUX4 ZSCAN4-Gaussia luciferase reporter, 24 h, stronger effect = lower value, concentration not given here; for Gaussia minus Italica difference: measured here: selective DUX4 reporter inhibition. Background: A reporter such as luciferase makes a cellular process visible.

[1] abbreviates: measured here: Italica tet-on control reporter.

Hit rate of the full screen: of about 37,000 compounds, about 290 (0.78%) were called active. Not shown: some 10% with an inconclusive outcome. This is one part of a sample in which actives are shown more often than they occur.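 How the source made its calls: active means mean inhibition of at least 10% in the main channel, exceeding the control channel by a set limit; inconclusive means inhibition of 10% or more but channel gap under a set limit; inactive means mean inhibition below 10%.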

Take `CN1[C@@H]2c3ccc(-c4ccc(F)cc4)c(=O)n3C[C@H]1[C@H](CO)[C@H]2C(=O)NC1CCC1`: the activity change, negative = inhibition is 6.4% (inactive) and the Gaussia minus Italica difference was found to be 8.27%. In addition, the activity change, negative = inhibition under setting [1] was -1.88%.

Turning to `COC(=O)[C@@H]1[C@@H](CO)[C@@H]2Cn3c(ccc(-c4ccccc4F)c3=O)[C@@H]2N1CC1CCOCC1`, the activity change, negative = inhibition is -4.32% (inactive) and the Gaussia minus Italica difference amounted to -12.8%. In addition, under setting [1], the activity change, negative = inhibition was 8.44%.

On to `COCC#Cc1cnc2c(c1)C(=O)N([C@H](C)CO)C[C@H](C)[C@H](CN(C)Cc1ccc(-c3ccccc3)cc1)O2`, for which the activity change, negative = inhibition is -1.2% (inactive) and the Gaussia minus Italica difference was 0.393%. Further, the activity change, negative = inhibition under setting [1] is -1.59%.

For `Cc1cc(C(=O)Nc2ccc3c(c2)C(=O)N(C)[C@H]2CC[C@H](CC(=O)NCC(F)(F)F)O[C@@H]2CO3)no1`, the activity change, negative = inhibition is -3.18% (inactive) and the Gaussia minus Italica difference is -4.67%. The activity change, negative = inhibition under setting [1] is 1.49%.

Regarding `CCCNC(=O)N1C[C@@H]2[C@H](c3ccccc31)[C@@H](CO)N2C(=O)NC(C)C`, the activity change, negative = inhibition was -3.62% (inactive) and the Gaussia minus Italica difference is -3.78%. For the same compound, under setting [1], the activity change, negative = inhibition was 0.166%.

`O=C(C[C@@H]1CC[C@@H]2[C@H](COC[C@H](O)CN2C(=O)c2cccnc2)O1)NC1Cc2ccccc2C1`: the activity change, negative = inhibition was 3.73% (inactive) and the Gaussia minus Italica difference was found to be 7.39%. In addition, under setting [1], the activity change, negative = inhibition is -3.66%.

For the compound `COc1ccc2c3c([nH]c2c1)[C@H](CO)N(C(=O)C1CCOCC1)CC31CN(S(C)(=O)=O)C1`, the activity change, negative = inhibition was -4.43% (inactive) and the Gaussia minus Italica difference was -5.7%. In addition, the activity change, negative = inhibition under setting [1] turned out to be 1.27%.

On to `CN(C)C(=O)c1cccc(-c2ccc(C3[C@@H]4CN(S(=O)(=O)c5ccc(F)cc5)C[C@H]3N4)cc2)c1` (some centres not stated), for which the activity change, negative = inhibition is -0.156% (inactive) and the Gaussia minus Italica difference was 4.34%. The activity change, negative = inhibition under setting [1] was -4.49%.

With `O=C(C[C@@H]1CC[C@@H]2[C@H](COC[C@H](O)CN2Cc2cccc(F)c2)O1)NCc1ccncc1`, the activity change, negative = inhibition was 6.79% (inactive) and the Gaussia minus Italica difference is 9.04%. For the same compound, under setting [1], the activity change, negative = inhibition was -2.25%.

As to `O=C(Nc1ccccc1F)N1C[C@H]2[C@@H](c3ccccc31)[C@H](CO)N2C(=O)c1ccccn1`, the activity change, negative = inhibition was -3.65% (inactive) and the Gaussia minus Italica difference worked out at -0.784%. Besides, under setting [1], the activity change, negative = inhibition worked out at -2.86%.

For `C[C@H]1CN([C@@H](C)CO)C(=O)c2c(c3ccccc3n2C)-c2ccccc2CO[C@H]1CN(C)Cc1ccc2c(c1)OCO2`, the activity change, negative = inhibition is 3.62% (inactive) and the Gaussia minus Italica difference amounted to 4.06%. The activity change, negative = inhibition under setting [1] turned out to be -0.444%.

With `CS(=O)(=O)N1CCCCN2[C@H](CO)[C@H](c3ccc(-c4cccc(C#N)c4)cc3)[C@H]2C1`, the activity change, negative = inhibition was 1.86% (inactive) and the Gaussia minus Italica difference was 3.44%. For the same compound, the activity change, negative = inhibition under setting [1] was -1.58%.

As to `COc1ccc2c3c(n(C)c2c1)[C@@H](CO)N(C(=O)C1CC1)CC31CN(C(=O)C2CCOCC2)C1`, the activity change, negative = inhibition is 9.17% (inactive) and the Gaussia minus Italica difference is 7.12%. For the same compound, the activity change, negative = inhibition under setting [1] worked out at 2.05%.

On to `COCC(=O)N1CC2(C1)[C@H](c1ccc(-c3cccc(F)c3)cc1)[C@@H](CO)N2C(=O)COC`, for which the activity change, negative = inhibition was 6.28% (inactive) and the Gaussia minus Italica difference is 3.04%. The activity change, negative = inhibition under setting [1] was 3.24%.

Turning to `CO[C@H]1CN(C)C(=O)c2ccc(NC(=O)Nc3ccccc3)cc2OC[C@@H](C)N(C(=O)CC2CC2)C[C@@H]1C`, the activity change, negative = inhibition is -6.56% (inactive) and the Gaussia minus Italica difference was -11.9%. Moreover, under setting [1], the activity change, negative = inhibition came out at 5.38%.

For the compound `COc1ccc(C#Cc2ccc3c(c2)[C@H]2[C@H](CCN2Cc2nccs2)[C@@H](CO)N3)cc1`, the activity change, negative = inhibition is -46.9% (active) and the Gaussia minus Italica difference was -28.6%. Further, under setting [1], the activity change, negative = inhibition was -18.3%.

With `COc1ccccc1C#Cc1ccc([C@H]2[C@@H](C#N)N(C(=O)C3CCCCC3)[C@@H]2CO)cc1`, the activity change, negative = inhibition is -1.13% (inactive) and the Gaussia minus Italica difference is -1.05%. Besides, the activity change, negative = inhibition under setting [1] was -0.0756%.

For the compound `O=C(NCC(F)(F)F)[C@H]1[C@H](CO)[C@H]2Cn3c(ccc(-c4ccncc4)c3=O)[C@H]2N1Cc1ccncc1`, the activity change, negative = inhibition was 5.89% (inactive) and the Gaussia minus Italica difference was determined as 7.77%. Also, the activity change, negative = inhibition under setting [1] is -1.87%.

On to `COc1ccc2c3c(n(C)c2c1)[C@H](CO)N(Cc1ccccc1F)CC31CN(C(=O)C2CCC2)C1`, for which the activity change, negative = inhibition is 6.19% (inactive) and the Gaussia minus Italica difference was 2.45%. Also, under setting [1], the activity change, negative = inhibition was 3.73%.
